In PubChem BioAssay (NCATS):
“And” between values parts separate entries of the source, which are not always exact repeats. Identical values can stand only once. Records with an inconclusive call do not appear. Where a call stands in place of a potency, no number is given. The source made the active and inactive calls. The call rests on the fitted dose curve; in most records, active means well fitted inhibition curve with a large enough effect; inconclusive means small, poorly fitted or top-dose-only effect; inactive means flat fitted curve, though single readings scatter.

Test: qHTS assay for small molecule disruptors of mitochondrial membrane potential screened against the NCATS CANVASS Library (AID 1347389); further: nearly all actives have a fitted effect of over 60% in size
Details: HepG2 mitochondrial membrane potential, m-MPI red/green ratio, 1.5 h; series mostly up to 46.1 µM
Description: Natural products and their derivatives continue to be wellsprings of nascent therapeutic potential. However, many laboratories have limited resources for biological evaluation, leaving their previously isolated or synthesized compounds largely or completely untested. To address this issue, the Canvass library of natural products was assembled (https://tripod.nih.gov/canvass), in collaboration with academic and industry researchers, for quantitative high-throughput screening (qHTS) across a diverse set of cell-based and biochemical assays. The pure (>85% purity by liquid chromatography/mass spectrometry [LC/MS]) Canvass library of 346 natural products were submitted by 45 academic laboratories and companies around the world. We collected pure natural products to circumvent deconvolution and structure elucidation due to time and resource limitations. The library was formatted into 1536-well plates and evaluated in 50 qHTS (in an 11-pnt concentration series) bioassays with broad scope of disease-relevant mechanisms. The resulting data set from 50 different assays was then systematically analyzed to identify overall trends and specific natural products with interesting biological activities. Reported herein are the results of each individual qHTS and their corresponding assay protocol. In healthy cells, the mitochondria are polarized and mitochondrial-membrane potential indicator (m-MPI) accumulates in the mitochondria as red fluorescent aggregates (emission at 590 nm). As the mitochondrial membrane depolarizes, m-MPI red-colored J-aggregates are converted to green fluorescent monomers (emission at 535 nm) and released from mitochondria into the cytosol. In response to mitochondrial depolarization, the red-to-green fluorescence ratio decreases. National Center for Advancing Translational Sciences (NCATS), Rockville, MD National Institute of Health (NIH), Bethesda, Maryland
Mitochondrial membrane potential protocol: 2,000 HepG2 cells in 5 uL/well were dispensed into black, clear-bottom 1536-well plates using a Multidrop Combi (Thermo Scientific) dispenser. The assay plates were incubated overnight at 37C to allow cells to attach to the wells, followed by the transfer of 23 nL compound or DMSO vehicle by a pin tool (Kalypsys). The plates were incubated for 1 hr at 37C and 5% CO2, followed by the addition of 5 uL of 2X Mito-MPS dye (BD Biosciences) into each well using Flying Reagent Dispenser (Aurora Discovery) and then following 30 min incubation at 37C. Fluorescence intensity (490nm excitation and 535nm emission for monomers; and 540nm excitation and 590nm emissions for aggregates) was measured using an Envision plate reader.
Potency means the concentration at half of the fitted maximal effect.

Row | SMILES | Potency
1 | Cc1cc(O)cc2c1C(=O)c1c(O)cc(O)cc1C2=O | inactive
2 | CN1CC[C@]23c4ccccc4N[C@H]1[C@]21CCN(C)[C@H]3Nc2ccccc21 | inactive
3 | C=CC(C)(C)C(=O)[C@@H](C)[C@@H]1CC[C@@](C)(C=C)O1 | inactive
4 | C/C(=C\[C@H](C)C(=O)C[C@H](O)CC1CC(=O)NC(=O)C1)[C@@H]1OC(=O)CCCC/C=C/C[C@@H](O)[C@@H]1C | inactive
5 | C[C@]12CC[C@]3(C1)[C@H](CC2=O)C[C@@H](OC(=O)c1ccccc1)[C@H]1[C@](C)(C(=O)O)CCC[C@@]13C | inactive
6 | C[C@H]1CCC2(OC1)O[C@H]1C[C@H]3[C@@H]4CC(=O)[C@]5(O)C[C@H](O)CC[C@@]5(C)[C@H]4CC[C@@]3(C)[C@H]1[C@H]2C (stereo not given in full) | inactive
7 | O=Cc1ccc2n1C[C@]1(C[C@H](O)[C@@H](CO)O1)OC2 | inactive
8 | CC[C@@H](c1cc(OC)c(OC)cc1OC)[C@H](C)[C@@H](/C(C)=C/c1cc(OC)c(OC)cc1OC)c1cc(OC)c(OC)cc1OC | 23.4 µM (active) and 20.9 µM (active)
9 | COc1cc2c(c(O)c1O)C(=O)c1c(coc1C)C2=O | 10.5 µM (active)
10 | O=C1CC2OCC=C3CN4C5CC3C2[C@@H]2N1c1ccccc1[C@]52C[C@@H]4C1=C[C@H]2C3CC4N(CC[C@@]45c4ccccc4N(C1=O)[C@@H]25)C/C3=C/CO (stereo not given in full) | inactive
11 | COc1ccc([C@@H]2c3cc4c(cc3C(=O)C(C)C2C)OCO4)cc1OC (stereo not given in full) | inactive
12 | C/C=C(/C)c1c(Cl)c(OC)c(C)c2c1Oc1c(Cl)c(O)c(Cl)c(C)c1C(=O)O2 | 2.63 µM (active)
13 | Cc1cc(C)c(O)c(C(=O)CC2CC(=O)NC(=O)C2)c1 | inactive
14 | C=C1C[C@H]2O[C@@H]3[C@@H]4[C@H](CC[C@@](C)(O)[C@@H]42)[C@H](C)COC3(C)[C@@H](OC(=O)CCCCCCC)C[C@H]1O (stereo not given in full) | inactive
15 | CC(=O)Oc1cc2c(c(OC(C)=O)c1C1CCc3cc(Cl)c(Cl)n31)C(=O)n1c-2cc(Cl)c1Cl (stereo not given) | 2.09 µM (active)
16 | CC(C)[C@]12CC[C@@]3(C)[C@H](C)CC[C@H](O)[C@@]3(CC1)c1cc3c(cc12)[nH]c1ccccc13 | 11.7 µM (active)
17 | O=C1CCC(=O)N(O)CCCCCNC(=O)CCC(=O)N(O)CCCCCNC(=O)CCC(=O)N(O)CCCCCN1 | inactive
18 | CO/C=C/C(=O)c1cc2cnc3c(N)cc(=NC(=O)C(C)C)c([nH]1)c23 | 3.31 µM (active)
19 | CO[C@H]1[C@@H](OC(=O)/C(C)=C\[C@@H]2O[C@@H]2[C@H]2O[C@H]2C)[C@H](O)[C@H](OCC23C[C@@H]4[C@H](C)CC[C@H]4C4(C=O)CC2C=C(C(C)C)C34C(=O)O)O[C@@H]1C (stereo not given in full) | inactive
20 | C/C=C/c1cc2c(c(=O)o1)C(=O)[C@@H](O)[C@H](C)O2 | inactive

Row | SMILES | Potency
21 | CC1=C[C@H]2[C@H]3C(=O)C(c4ccc(O)cc4)=C[C@@]3(c3ccc(O)cc3)[C@@H]1C(=O)[C@]2(C)O | inactive
22 | O=c1cc(-c2ccc(O)c(O)c2)oc2cc(O[C@@H]3O[C@H](CO)[C@@H](O)[C@H](O)[C@H]3O)cc(O)c12 | 8.31 µM (active)
23 | C=C(C)C(=O)O[C@H]1C[C@@]2(C)OC(=CC2=O)/C(C)=C\[C@H]2OC(=O)C(=C)[C@H]12 | 18.6 µM (active)
24 | C=C(C)CC[C@H](Cc1c(O)cc(O)c2c1O[C@H](c1ccc(O)cc1)CC2=O)C(=C)C | 8.31 µM (active)
25 | CC(=O)N[C@H](C)c1nc(/C=C/C=C/C(=O)CC2CC(=O)CC[C@]2(C)O)cs1 (stereo not given in full) | inactive
26 | COc1ccc(-c2oc3cc(OC)cc(OC)c3c(=O)c2O)cc1 | inactive
27 | C=C[C@]1(C)CC[C@@H]([C@H](C)C(=O)/C=C/C(C)(C)O)O1 | inactive
28 | O=C1CC(c2ccc(O)cc2)Oc2cc(O)ccc21 (stereo not given) | 7.41 µM (active)
29 | CN1C(=O)C(=O)N2C(=C[C@]3(c4c[nH]c5ccccc45)c4ccccc4N[C@H]23)C1=O | inactive
30 | COc1cc2ccc(=O)oc2c(O)c1O[C@@H]1O[C@H](CO)[C@@H](O)[C@H](O)[C@H]1O | inactive
31 | C=C1C[C@]23C=CC(=O)[C@@](C)(CCCC(C)C(=O)N[C@@H](CO)C(=O)O)[C@@H]2C[C@@H]1CC3 (stereo not given in full) | inactive
32 | C/C1=C/[C@@H](C)[C@H](O)[C@@H](O)/C=C/CC/C=C/C(=O)O[C@@H]1[C@H](C)C(=O)CCCC1CC(=O)NC(=O)C1 | inactive
33 | O[C@H]1C=C2[C@H]3CN(Cc4cc5c(cc43)OCO5)[C@H]2C[C@@H]1O | inactive
34 | CN1CC[C@]2(c3cccc4c3N[C@H]3N(C)CC[C@@]43[C@]34CCN(C)[C@H]3Nc3ccccc34)c3ccccc3N[C@H]12 | inactive
35 | CC[C@@H]1C[C@@]2(CC)OC(=O)[C@@]3(CC)[C@H](CC)[C@@H]1[C@@H]23 | inactive
36 | COC1C(C)OC(OCC23C[C@@H]4[C@H](C)CC[C@H]4C4(C=O)CC2C=C(C(C)C)C34C(=O)O)[C@@H](O)[C@H]1O (stereo not given in full) | inactive
37 | CO[C@@H]1[C@H](O)[C@@H](C)O[C@@H](OC[C@@H]2C(C)OC(=O)/C=C/[C@H](C)C(O[C@@H]3O[C@H](C)CC4(OC(=O)O[C@@H]4C)C3O)[C@@H](C)CC(C)C(=O)/C=C/[C@H]3OC23)[C@@H]1OC (stereo not given in full) | inactive
38 | CC1(C)CC[C@]2(CO)CC[C@]3(C)C(=CCC4[C@@]5(C)CC[C@H](O)C(C)(C)C5CC[C@]43C)C2C1 (stereo not given in full) | inactive
39 | CO[C@@H](C[C@@H](C)[C@@H](O)/C=C/C=C/CNC(=O)C(C)(C)[C@H](O)\C(C)=C/C=C\C=C\Cc1cnco1)[C@]1(O)[C@@H](C)C(=O)N(C)[C@@]12COC2=O | inactive
40 | C[C@@]12CCC[C@@](C)(C(=O)O)[C@H]1C[C@@H](O)[C@@]13C[C@@H](CC[C@@H]21)[C@](C)(O)C3 | inactive
